Consider 9 compounds from article PMC5540273 (PLoS ONE, 2017).

Some test systems named below: PDGFRA; PDGFRB; PDPK1; PFTAIRE2; PHKG1; PHKG2; PIK3C2B.
Holding throughout (details): concentration: 1 μM, replicates: in singlicate; n = 1
Another assay deals with T1, PCTK2.
T1 construct: gene CDK17

Another assay deals with T2, PCTK3.
T2 construct: gene CDK18

In another assay the test system is T3, PFTK1.
T3 construct: gene CDK14
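Also: KINOMEscan kinase panel screen.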

In the case of `CSc1ccc(NC2=C(c3ccc(Cl)cc3)C(=O)NC2=O)cc1` [SB-317658], the “%Inh” value with PCTK2 was determined as 0%; in the assay with PCTK3, 0%; in the assay with PDGFRA it was 3%; with PDGFRB it was 31%; in the assay on PDPK1 it was 17%; with PFTAIRE2, 4%. For the same compound, the “%Inh” value with PFTK1 was 8%; with PHKG1, 0%; in the assay with PHKG2, 0%; in the assay on PIK3C2B, 0%.
As for `NCCC(NC(=O)c1cc(Br)c(-c2ccnc3[nH]ccc23)s1)c1ccccc1.O=C(O)C(F)(F)F.O=C(O)C(F)(F)F` (stereo not drawn) [GSK1307810], the “%Inh” value with PCTK2 was determined as 16%; in the assay on PCTK3, 0%; in the assay on PDGFRA, 25%; in the assay with PDGFRB, 53%; in the assay on PDPK1, 28%; in the assay with PFTAIRE2, 8%. In addition, the “%Inh” value with PFTK1 stood at 0%; in the assay with PHKG1, 24%; in the assay on PHKG2, 12%; in the assay on PIK3C2B, 0%.
For the compound `Cc1cc(-c2c(-c3ccc(F)cc3)ncn2CCCN2CCOCC2)nc(N)n1` [SB-222517], the “%Inh” value in the assay with PCTK2 is given as 0%; in the assay on PCTK3, 0%; in the assay with PDGFRA it was 0%; in the assay with PDGFRB, 16%; in the assay with PDPK1 it was 0%; in the assay on PFTAIRE2 it was 0%. Besides, the “%Inh” value in the assay with PFTK1 worked out at 0%; with PHKG1, 12%; in the assay on PHKG2, 0%; in the assay with PIK3C2B, 28%.
For `CN(c1ccc(NC(=O)N2CCN(CCCN3CCOCC3)CC2)cc1)c1ccnc(Nc2ccc(CS(C)(=O)=O)cc2)n1.Cl` [GW830899], the “%Inh” value is 10% in the assay on PCTK2; 0% in the assay on PCTK3; 73% in the assay on PDGFRA; 99.4% with PDGFRB; 2% in the assay on PDPK1; 14% with PFTAIRE2. The “%Inh” value is recorded as 0% in the assay with PFTK1, 40% in the assay with PHKG1, 0% in the assay on PHKG2 and 0% with PIK3C2B.
Consider `COC(=O)Nc1nc2ccc(Oc3ccc(CC(=O)Nc4cc(C(F)(F)F)ccc4F)cc3)cc2[nH]1` [GW680903], for which the “%Inh” value stood at 0% in the assay on PCTK2; 30% with PCTK3; 98.5% in the assay on PDGFRA; 100% in the assay on PDGFRB; 0% in the assay with PDPK1; 0% in the assay with PFTAIRE2. Moreover, the “%Inh” value stood at 14% with PFTK1, 0% in the assay with PHKG1, 0% in the assay with PHKG2 and 0% in the assay with PIK3C2B.
For `CN(C)CCNS(=O)(=O)c1ccc(-c2ccnc3[nH]ccc23)cc1` [GSK977620], the “%Inh” value is 0% in the assay with PCTK2; 0% with PCTK3; 0% with PDGFRA; 54% with PDGFRB; 0% in the assay on PDPK1; 6% in the assay with PFTAIRE2. Besides, the “%Inh” value in the assay with PFTK1 turned out to be 0%; in the assay with PHKG1, 25%; in the assay on PHKG2, 7%; in the assay with PIK3C2B, 0%.
Turning to `c1ccc(Oc2ccc(Nc3ccnc4cc(-c5ccc(CN6CCCCC6)o5)ccc34)cc2)nc1` [GW567143], the “%Inh” value in the assay with PCTK2 was 0%; in the assay with PCTK3 it was 11%; in the assay on PDGFRA, 82%; in the assay with PDGFRB, 98.6%; in the assay on PDPK1 it was 0%; in the assay with PFTAIRE2, 7%. Also, the “%Inh” value in the assay with PFTK1 is recorded as 9%; in the assay on PHKG1, 5%; in the assay with PHKG2, 0%; with PIK3C2B, 0%.
As for `CN(c1ccc2c(c1)nc(NCc1ccccc1)n2C)c1ccnc(Nc2ccc(CS(C)(=O)=O)cc2)n1.Cl` [GW811603], the “%Inh” value worked out at 0% in the assay with PCTK2; 0% in the assay on PCTK3; 99.8% with PDGFRA; 100% with PDGFRB; 0% with PDPK1; 38% in the assay on PFTAIRE2. The “%Inh” value in the assay with PFTK1 amounted to 0%; in the assay on PHKG1, 8%; in the assay on PHKG2, 0%; in the assay on PIK3C2B, 0%.
On to `Fc1cc(Cl)ccc1Nc1ccnc2cc(-c3ccc(CN4CCOCC4)o3)ccc12` [GW560109], for which the “%Inh” value in the assay on PCTK2 is on record as 0%; with PCTK3, 0%; in the assay on PDGFRA, 99.6%; in the assay with PDGFRB it was 100%; in the assay on PDPK1 it was 8%; in the assay with PFTAIRE2, 12%. Moreover, the “%Inh” value is 0% with PFTK1, 13% in the assay on PHKG1, 0% in the assay on PHKG2 and 0% with PIK3C2B.
